ChEMBL document CHEMBL3988442, “University of Dundee, Small-Polar-MMV Screening Library” (2021)

Columns and labels:
[1] = molecular target: T1, Aspartate--tRNA(Asp/Asn) ligase (Mycobacterium tuberculosis (strain ATCC 25618 / H37Rv)) (UniProt P9WFW3); assay: Assay for Asp RNA synthetase-1 from Mycobacterium tuberculosis; assay type: functional; design: scale not given: direction of the effect not stated beside the values; settings: 30 µM; note: in the data most compounds retested in dose-response had high values
T1 sequence (whole entry): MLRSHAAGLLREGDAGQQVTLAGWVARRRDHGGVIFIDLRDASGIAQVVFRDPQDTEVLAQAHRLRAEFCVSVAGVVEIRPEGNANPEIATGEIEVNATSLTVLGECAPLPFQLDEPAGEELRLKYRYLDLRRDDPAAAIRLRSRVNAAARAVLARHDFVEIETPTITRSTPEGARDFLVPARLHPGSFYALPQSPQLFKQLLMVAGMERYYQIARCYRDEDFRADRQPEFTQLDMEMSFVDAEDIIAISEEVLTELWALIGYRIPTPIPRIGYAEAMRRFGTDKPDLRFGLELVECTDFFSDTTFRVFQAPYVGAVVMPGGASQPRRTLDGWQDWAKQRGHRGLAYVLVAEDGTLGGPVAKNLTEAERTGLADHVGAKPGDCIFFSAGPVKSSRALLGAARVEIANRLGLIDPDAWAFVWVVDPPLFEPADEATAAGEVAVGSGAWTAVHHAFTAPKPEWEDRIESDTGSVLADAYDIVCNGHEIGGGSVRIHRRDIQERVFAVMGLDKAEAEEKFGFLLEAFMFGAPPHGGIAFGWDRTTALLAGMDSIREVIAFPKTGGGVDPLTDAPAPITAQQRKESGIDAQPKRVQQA

[2] = molecular target: Shiga toxin 2 (Escherichia coli O157:H7) (UniProt P09385+P09386); assay: E. coli 0.157:H7 Shiga Toxin SOP - stx2 screening assay; assay type: functional; design: scale not given: direction of the effect not stated beside the values; settings: 30 µM

Compound | Percent Effect [1] [%] | Percent Effect [2] [%]
Cc1cc(C)n(CC2CCCCN2Cc2cscn2)n1 (stereo unspecified) | -3.34 | 25.2
Cc1cc(C)c2cc(CNCC3CCCO3)c3nn(C)c(=O)n3c2c1 (stereo unspecified) | 1.03 | 3.55
CC1CCN(c2ncc3c(n2)CN(c2ccc4c(c2)OCO4)C3=O)CC1 | 10.8 | -21.4
CCn1c(CN(C)C)nnc1C1CCN(Cc2ccccc2)CC1 | -0.862 | -23.5
Cc1cccnc1C(=O)N1CCCCC1c1[nH]ncc1S(C)(=O)=O (stereo unspecified) | 5.01 | 6.84
CN(C)C(=O)C1CN(Cc2c[nH]cn2)CCN(C2CCOCC2)C1 (stereo unspecified) | 0.313 | -8.14
Cc1nccn1-c1cc(CNC(=O)C(C)(C)C)ccn1 | 10.6 | -3.04
Cc1cc(CNC(=O)N2CCCN(Cc3ccccc3)CC2)no1 | -4.23 | 9.91
Cc1ccc(=O)n(CC2(O)CCN(Cc3cnc(C)nc3)CC2)n1 | 1.71 | 5.87
CCOCC(O)CN1CCN(C(=O)c2cc(F)ccc2C)CC1 (stereo unspecified) | -0.759 | 9.83
O=C(c1cnccn1)N1CCCC2(COCCN(CC3CC3)C2)C1 (stereo unspecified) | 3.16 | 9.41
Cc1cccc(-c2noc(CN3CCc4nn(C)c(=O)cc4C3)n2)c1 | 47.9 | -21.4
CN(C)C(=O)[C@@H]1CCO[C@@H]2CCN(CCc3ccccc3)C[C@@H]21 | -3.08 | 1.17
Cc1cnc(CN2CCC(N(C)Cc3nnc(C4CC4)n3C)C2)cn1 (stereo unspecified) | 5.06 | 5.3
COc1ccc(C(=O)NCCc2nnc3ccccn23)c(OC)c1 | 3.2 | -5.45
O=C(c1ccc2c(c1)OCO2)N1CCC[C@]2(C[C@H](OCC3CC3)CO2)C1 | 1.07 | 5.01
Cn1ncc(NCc2cc(F)cc(F)c2)c(Cl)c1=O | -1.31 | -23.1
Cc1cc(F)c(S(=O)(=O)NCCCN2CCC(O)CC2)cc1F | 11.3 | -69.6
